Screen size: about 96,000 compounds; about 19,000 (20%) were called active. Only a sample is shown. A number with no mark means an inactive call.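 The calls were made as follows: active = blocking of liver enzyme CYP2C9 beyond about 50% at 5 µM (limit read from the data); inactive = the rest.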

For orientation: inhibition means the change of the read-out against control, counted positive when it falls.

In the test the target is Cytochrome P450 2C9 (Homo sapiens) (UniProt P11712). Put plainly: blockers of cytochrome P450 2C9 activity – biochemical, luminescence, ADME assay, primary screen (AID 777). The following applies: CYP2C9 Supersomes, luciferin-H conversion, at 5 µM, hits give high values.
Chain of Cytochrome P450 2C9 (Homo sapiens) (P11712 whole entry, looked up): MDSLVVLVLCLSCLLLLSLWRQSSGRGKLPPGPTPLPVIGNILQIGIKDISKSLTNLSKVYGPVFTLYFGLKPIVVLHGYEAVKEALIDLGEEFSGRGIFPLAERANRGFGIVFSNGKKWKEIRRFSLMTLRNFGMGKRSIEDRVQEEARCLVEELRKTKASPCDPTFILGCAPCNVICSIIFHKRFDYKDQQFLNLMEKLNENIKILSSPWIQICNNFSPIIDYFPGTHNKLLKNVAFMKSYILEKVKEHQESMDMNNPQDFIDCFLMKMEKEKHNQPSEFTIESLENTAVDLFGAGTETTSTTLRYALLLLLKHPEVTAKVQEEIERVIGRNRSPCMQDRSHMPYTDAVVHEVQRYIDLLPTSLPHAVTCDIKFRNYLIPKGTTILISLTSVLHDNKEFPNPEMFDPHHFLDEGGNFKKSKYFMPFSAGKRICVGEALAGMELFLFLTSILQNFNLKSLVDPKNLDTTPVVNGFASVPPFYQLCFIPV
Regarding `O=C(CCc1ccc(S(=O)(=O)N2CCOCC2)cc1)Nc1ccc2ccccc2c1`, the inhibition is 55.3% (active).
Next, `CCCCn1nc(C(=O)N2CCc3ccccc32)c2ccccc2c1=O`: 41%.
With `Cc1ccc(NC(=O)COc2ccc(-n3ccnc3)cc2)cc1Cl` the figure was 95% (active); with `O=C(Nc1ccncc1)c1cc2ccccc2o1`, 86% (active).
For `CCOC(=O)C1=C(c2ccccc2)O/C(=C(/C(=O)OC)C(F)(F)F)S1`, the inhibition was 20.8%.
For `O=C(CCn1c(=O)[nH]c2ccccc2c1=O)NCCCN1CCN(c2cccc(Cl)c2)CC1`, the inhibition was 29.1%.
With `COc1ccc(CCN(C)CCN2C(=O)c3ccccc3C2=O)cc1OC` the figure was -9.6%.
On to `O=S(=O)(CCc1nc2ccccc2o1)c1ccc(Cl)cc1`, for which the inhibition was -2.3%.
On to `COc1ccc2[nH]c(=O)c(CN(Cc3nnnn3CCc3ccccc3)CC3CCCO3)cc2c1` (configuration not stated), for which the inhibition was 68% (active).
`CCOc1[nH]n(-c2ccc(Cl)cc2)c(=O)c1C=Nc1ccc(O)cc1`: the inhibition was 37%.
With `Cn1c(=O)n(C)c(=O)n(CC(=O)N2CCCCC2)c1=O` the figure was -13.7%.
For `Cc1ccc(C)c(NC(=O)CSc2nnc(Cc3cccn3C)n2-c2ccc(F)cc2)c1`, the inhibition is 19.9%.
For `O=C(NCc1cn2ccsc2n1)Nc1cccc(Cl)c1`, the inhibition was -17.8%.
As for `O=C(c1cc(-c2ccccc2O)on1)N1CCCC1`, the inhibition was -51.3%.
On to `Cc1cc(C)c2c(-n3cccc3)c(C(=O)NNS(=O)(=O)c3ccc(F)cc3)sc2n1`, for which the inhibition is 98.1% (active).
Consider `CCCCn1c(=S)[nH]c2ncccc2c1=O`, for which the inhibition was 13.8%.
For `O=C(Nc1ccc(Br)cc1)C1CCC(=O)N1Cc1ccccc1Cl` (configuration not stated), the inhibition is 89.5% (active).
Regarding `CCCSc1nc2c(c(=O)[nH]c(=O)n2C)n1CCc1ccccc1`, the inhibition was 14.6%.
`Cc1cc2nnc(SCC(=O)N3CCN(c4ccccc4)CC3)n2c(N)n1`: the inhibition is 7.8%.
Next, `CCn1nc(C(=O)OCC(=O)N2c3ccccc3CC2C)c2ccccc2c1=O` (configuration not stated): 80.7% (active); `ON=C1/C(=N\O)CC2(C/C1=N/O)OCCO2`: -14.6%; `COc1cc(C2C(C(=O)c3ccc(C)o3)=C(O)C(=O)N2CCc2ccccc2)ccc1O` (configuration not stated): 5.2%.
Next, `CCn1c(=N)n(CC(=O)c2cccc(OC)c2)c2ccccc21`: -13.2%; `COC(=O)CCSc1cc([N+](=O)[O-])cc2c1c(C1OCCS1)nn2-c1ccccc1` (configuration not stated): 34.3%; `N#CC1=C(N)C(C#N)(C#N)[C@H](c2ccsc2)[C@H]2COCC=C12`: 61.4% (active).
With `O=C(Nc1cc2c3c(c1)C1CCCC1CN3CC1CCCC21)c1ccc([N+](=O)[O-])cc1` (configuration not stated), the inhibition was 96.3% (active).
As for `Cc1nnc(SCC(=O)N/N=C/c2cn(-c3ccccc3)nc2-c2ccc(F)cc2)n1-c1ccccc1`, the inhibition is 29.6%.
As for `Cn1c(COc2ccc(Cl)cc2)nc2ccccc2c1=O`, the inhibition is 43.9%.
As for `Nc1cc(OC(=O)c2ccccc2Br)nn1S(=O)(=O)c1ccccc1`, the inhibition is 61.5% (active).
Turning to `COc1ccc(C(=O)CSc2n[nH]c(N)n2)cc1`, the inhibition was 2.8%.
`Cc1occc1C(=O)Nc1cccc(Cn2cccn2)c1`: the inhibition was 51.4% (active).
With `O=C(O)CCC(=O)N(Cc1ccco1)c1nc(-c2ccccc2)cs1` the figure was 5.2%.
Next, `c1ccc(-n2nnnc2NC2CCCCCC2)cc1`: 24%; `COc1ccc(CNC(=O)c2cc3c(=O)n4ccccc4nc3n(CC3CCCO3)c2=N)cc1` (configuration not stated): 9.5%; `Cc1cc(C)c2nc(N3CCCC3)c(C#N)cc2c1`: 9.6%.
Turning to `CC(=O)Nc1cc2ccc(OC(C)=O)cc2oc1=O`, the inhibition is -29.1%.
`COc1ccccc1NC(=S)NC(=O)C(C)C`: the inhibition is 12.2%.
Take `O=C(Nn1cnc2ccccc2c1=O)c1ccc(F)cc1Cl`: the inhibition was -8.6%.
Consider `CCCCC(=O)N(c1ccc(OC)cc1)C1C=CS(=O)(=O)C1` (configuration not stated), for which the inhibition was 25.7%.
With `O=C(Cn1ccc([N+](=O)[O-])n1)NCc1cccs1` the figure was -1.6%.
Take `CCOc1cc(-c2cc(-c3ccc(OC)cc3)nc(N)c2C#N)ccc1O`: the inhibition was 47.2%.
For the compound `C=CCN(C(=O)Nc1ccc2oc(C)nc2c1)c1ccccc1`, the inhibition is 22.8%.
Next, `CC(C)(C)NC(=O)c1cc(NC(=O)c2ccco2)cc(NC(=O)c2ccco2)c1`: 64.8% (active); `CCN(CC)C(=O)C1CCC(C)(C(=O)O)C1(C)C` (configuration not stated): -7.9%; `COc1ccc(C)cc1-n1nnnc1SCC(=O)c1cc(C)n(Cc2ccco2)c1C`: 27.2%.
Consider `CS(=O)(=O)c1ccc2nc(NC(=O)C3C4C=CC(C4)C3C(=O)O)sc2c1` (configuration not stated), for which the inhibition is -5.4%.
Next, `COc1ccc(CCn2c(NCCCN3CCOCC3)nc3c2c(=O)[nH]c(=O)n3C)cc1`: 16.8%; `CCCCOc1ccc(C(=O)NCc2ccncc2)cc1`: 58.4% (active).
Consider `O=C(NC1=NCCS1)c1ccc(Cl)s1`, for which the inhibition is 3.9%.
Next, `O=C(Nc1nccs1)C1CCCN1S(=O)(=O)c1cccc2cccnc12` (configuration not stated): 53.9% (active); `Cc1cccc(Nc2ccccc2C(=O)NCc2ccco2)c1C`: 27.2%; `Cc1cccc(N2CCN(C(=O)CN(C)S(=O)(=O)c3ccc4c(c3)CCC(=O)N4)CC2)c1C`: 51% (active).
On to `CC(C)(C)c1ccc(NC(=O)NCc2ccco2)cc1`, for which the inhibition was -17.8%.
With `COc1ccc(-n2c(SCC(=O)NCc3cccs3)nnc2-c2ccoc2C)cc1`, the inhibition was 66.1% (active).
Take `CC1(C)CC(=O)c2sc(N)nc2C1`: the inhibition is 12.9%.
Consider `CNC(=O)c1csc(-c2ccccc2)n1`, for which the inhibition was 13.2%.
As to `COc1cc(C(=O)OC(C)C(=O)NCC2CCCCC2)cc(NC(=O)c2ccco2)c1OC` (configuration not stated), the inhibition was 81.6% (active).
Next, `Cc1ccc2[nH]c(=O)c(CN(CCCN(C)C)C(=O)Nc3cccc(Cl)c3)cc2c1`: 1.4%; `Cn1nnc2cc(C(=O)NCCC3=CCCCC3)ccc21`: -22.1%.
As to `CCOC(=O)c1cc2c(n(-c3ccc(C)cc3)c1=O)CCCC2=O`, the inhibition is 12%.
Turning to `CCOC(=O)c1c(-c2cccc(C)c2)csc1NC(=O)c1c(-c2ccccc2)noc1C`, the inhibition is 26.8%.
`Cn1c(=O)cc(SCC(=O)N2CCCC2)c2cc(Cl)ccc21`: the inhibition was 0.1%.
For the compound `Cc1nc(Cl)c2oc3ccccc3c2n1`, the inhibition is 9%.
With `Cc1ccc(S(=O)(=O)N2CCOCC2)cc1C(=O)NCc1ccc(F)cc1` the figure was 31.6%; with `COCCn1c(C)cc(C(=O)CSc2ncnc3sc4c(c23)CCC4)c1C`, -41.7%; with `CCC1CCCCN1CCNS(=O)(=O)c1ccc2c(c1)CCN2C(C)=O` (configuration not stated), 15.6%.
With `CC(=O)C1=C(O)C(=O)N(c2ccc(S(N)(=O)=O)cc2)C1c1ccccc1F` (configuration not stated) the figure was 62.8% (active).
For the compound `NC(=NC(=O)c1ccccc1)N1CCOCC1`, the inhibition was 4.1%.
Consider `Cc1cccn2c(=O)c3cc(C#N)c(=O)n(CCCN4CCOCC4)c3nc12`, for which the inhibition is 47%.
In the case of `CCCC(C(=O)n1nc(C)cc1C)C(NS(=O)(=O)c1ccc(C)cc1)c1ccccc1` (configuration not stated), the inhibition was -1.9%.
For the compound `Cc1ccc(C(=O)c2c(NC(=O)c3ccncc3)sc3c2CCCC3)cc1`, the inhibition is 67.8% (active).
Next, `Cc1ccc(S(=O)(=O)c2ccc(Oc3ccccc3)cc2)cc1`: -5.1%; `COC(=O)c1nc(NC(=O)c2ccc(Cl)cc2)n[nH]1`: 7.9%.
For `CCCN(Cc1cc2cccc(C)c2[nH]c1=O)S(C)(=O)=O`, the inhibition is 36.4%.
In the case of `Cc1ccc2[nH]c3c(=O)n(Cc4ccccn4)cnc3c2c1`, the inhibition is 2.1%.
For the compound `COc1ccc(CN(Cc2ccco2)S(=O)(=O)c2ccc(S(=O)(=O)N3CCCC3)cc2)cc1`, the inhibition was 39.9%.
For the compound `CCC(=O)NNc1cc(=O)c2c(=O)n(C)c(=O)n(C)c2[nH]1`, the inhibition is 4%.
On to `CCCCOc1ccc(-c2ncc(C(=O)OCC)c(N)n2)cc1`, for which the inhibition was -19.4%.
Regarding `CCOc1ccccc1C1C(C(=O)OC)=CN(C)C=C1C(=O)OC`, the inhibition is 39.1%.
With `C[N+]1(CCNC(=O)/C=N/O)CCCCC1` the figure was 5.6%; with `CC(=O)NS(=O)(=O)c1ccccc1`, 0.2%; with `COc1ccc(OC)c(C(c2nnnn2C(C)(C)C)N2CCc3ccccc3C2)c1` (configuration not stated), 98.9% (active).
On to `CCc1nnc(NC(=O)CCC(=O)NCc2ccccc2OC)s1`, for which the inhibition was -14.5%.
Take `COc1ccc(/C(N)=N/OC(=O)Oc2ccccc2)cc1`: the inhibition was 21.5%.
For the compound `COc1c(O)cccc1-c1nnn(CCC(=O)OCC(=O)c2ccccc2)n1`, the inhibition was 29%.
With `CCCOc1ccccc1-c1nc(SCCC(=O)O)n[nH]1`, the inhibition is -1.3%.
With `COc1ccccc1-c1n[nH]c2c1[C@H](C)CC[C@H]2C(C)C` the figure was 36.5%.
With `CC(C)C1N=C2c3ccccc3N=C(SCC(=O)c3ccc(O)c(O)c3)N2C1=O` (configuration not stated), the inhibition was 51.3% (active).
With `Cc1noc(C)c1C(=O)N(CC(=O)NC1CCCC1)Cc1ccccc1F`, the inhibition was 26.2%.
With `CCC1(C)N(O)C(C)(C)C(c2ccc(OC)cc2)=[N+]1[O-]` (configuration not stated) the figure was 0.3%.
Regarding `CCC(C(=O)NC1CCCC1)N(C(=O)c1snc(C(N)=O)c1N)c1ccc2c(c1)OCCO2` (configuration not stated), the inhibition is 14.7%.
On to `CS(=O)(=O)c1ccc2nc(NC(=O)C3CCCCC3)sc2c1`, for which the inhibition was 7.3%.
Turning to `COCCn1c(-c2ccc(OC)c(OC)c2)nc2ccccc21`, the inhibition is -20%.
For the compound `C=CCN(C(=O)Cn1ncc2c1-c1cc(C)ccc1OC2)c1ccccc1`, the inhibition was 38.4%.
Turning to `O/N=C(\c1ccc2c(c1)OCCO2)C1CCCCC1`, the inhibition was 35.2%.
Turning to `COC(=O)Nc1ccc(S(=O)(=O)N2CCN(CCN3C(=O)C4C5C=CC(C5)C4C3=O)CC2)cc1` (configuration not stated), the inhibition is 19.6%.
In the case of `Cc1nc2ccccc2c(-c2ccccc2)c1C(=O)c1ccccc1`, the inhibition is 19.7%.
As for `Cn1c(=O)c2c(nc(N3CCCCCC3)n2CC(O)COc2ccc(Cl)cc2)n(C)c1=O` (configuration not stated), the inhibition was 20%.
Next, `CC(C)OC(=O)c1sc2nc3c(cc2c1N)C(=O)CCC3`: 19.5%; `CCC(C)NC(=O)C1CCCN(C(=O)NC2CCCCC2)C1` (configuration not stated): 19.9%.
With `COc1ccc(C2CC(c3ccc(Cl)cc3Cl)Nc3nc(N)nn32)cc1OC` (configuration not stated) the figure was 9.8%.
As to `CCNC(=O)NC(=O)C(C)OC(=O)c1cc(S(=O)(=O)N2CCCCCC2)ccc1OC` (configuration not stated), the inhibition was 98.5% (active).
